The values below come from PubChem BioAssay (Tox21).

Records with an inconclusive call do not appear. A call without a number means that no potency is given here. Active and inactive are the calls of the source. The call rests on the fitted dose curve.
Potency means the concentration at half of the fitted maximal effect.

A short description of this test: qHTS assay to identify small molecule antagonists of the sonic hedgehog signaling (Shh) pathway (AID 1259369). Further: nearly all actives have a fitted effect of over 45% in size. To be noted: NIH/3T3 Gli1-Luc reporter, Shh antagonist, luminescence 24 h; series mostly up to 92.4 µM. From the text:
U.S. Tox21 Program National Center for Advancing Translational Sciences [NCATS] NIH Chemical Genomics Center [NCGC] U.S. Environmental Protection Agency [EPA] National Institutes of Environmental Health Sciences [NIEHS] National Toxicology Program [NTP] U.S. Food and Drug Administration [FDA] Tox21 Assay Overview: The sonic hedgehog (Shh) pathway is essential for normal embryonic development. Dysregulation of the Shh pathway can cause severe developmental defects in organs. Therefore chemicals that interfere with the pathway are potential developmental toxicants. A cell line designated 3T3Gli1-Luc (DMB/OARSA/CFSAN/FDA, Laurel, MD), a NIH/3T3 derived clone containing stably integrated Gli1-Luc reporter is used to detect chemical interference of the Shh pathway, by changes in the expression of the firefly Luc gene under the control of the Gli1 transcriptional response element. This cell line was used to screen Tox21 libraries for identifying and prioritizing the potential developmental toxicants that interfere Shh pathway. Conditioned medium-stimulated mode was used to screen for chemicals inhibiting Shh signaling.
Tox21 Assay Protocol Summary: 3T3 Gli1-Luc cells were dispensed at 2,000 per well in 5uL of culture medium into white solid bottom 1536-well plates (Greiner Bio-One, Monroe, NC) using a Multidrop Combi (Thermo Scientific, Waltham, MA) dispenser. The assay plates were incubated at 37 C and 5% CO2 for 4hr, and then 23nL of compounds dissolved in DMSO and positive control were transferred using a Pintool station (Wako, San Diego, CA). The compound transfer was followed by the addition of 1ul conditioned medium or assay buffer using two separate tips of Flying Reagent Dispenser (FRD, Aurora Discovery, San Diego, CA). The assay plates were incubated at 37C and 5% CO2 for 24hr. For luciferase read, 4uL of Amplite Luciferase reporter gene assay reagent (AAT Bioquest, Inc. Sunnyvale, CA) was added to each well of the assay plates using FRD and incubated at room temperature for 30min. The luminescence signal was measured using a ViewLux plate reader (Perkin Elmer, Shelton, CT).
(In qHTS, concentration-response curves come from the screen itself.)
For the compound `CCCCCCOC(=O)CCCCC`, the Potency result is “inactive”.
For `CC(CO)(CO)C(=O)O`, the Potency result is “inactive”.
With `CCCCOC(=O)CCCCC(=O)OCCCC`, the Potency entry is “inactive”.
As for `C=CCOC(=O)COCCC(C)C`, the Potency result is “inactive”.
On the same count and under the same terms, the entry for `CNC1CCCN(c2c(F)cc3c(=O)c(C(=O)O)cn(C4CC4)c3c2OC)C1` (stereo not given) is “inactive”.
The same measure, in the same setting: the entry for `COc1ccc(C)cc1` is “inactive”.
`CC(C(=O)O)c1ccc(C(=O)c2cccs2)cc1` (stereo not given): the Potency entry is “inactive”.
The same measure, in the same setting: the entry for `CC1CCCO1` (stereo not given) is “inactive”.
On the same count and under the same terms, next, `CC1=CC[C@@]23C[C@@H]1C(C)(C)[C@@H]2CC[C@H]3C`: “inactive”; `CC(=O)OCCC1CCCCC1`: “inactive”.
Still for that read-out and setting: next, `CCCCCCCCCCCCCOS(=O)(=O)O`: “inactive”; `COc1cc(S(=O)(=O)Nc2ccccc2)c(OC)cc1N`: “inactive”.
`CCCCCCCCCCCCCOC(=O)CCSCCC(=O)OCCCCCCCCCCCCC`: the activity change, negative = inhibition was 8.97% [at 19 µM] (inactive).
Take `CC(=O)c1ccc[nH]1`: the Potency entry was “inactive”.
The same measure, in the same setting: next, `O=C(O)CCCc1c[nH]c2ccccc12`: “inactive”; `CCCCCCCCCCCCCC(=O)OCC(O)CO` (stereo not given): “inactive”; `CC(=O)OCC(C)C`: “inactive”.
`CC(=O)OCC1=C(C(=O)O)N2C(=O)[C@@H](NC(=O)CSc3ccncc3)[C@H]2SC1`: the Potency entry was “inactive”.
On the same count and under the same terms, the figure for `CNS(=O)(=O)c1cc(C(=O)N2CCC(CCN3C4CCC3CC(n3c(C)nc5ccccc53)C4)(c3cccc(F)c3)CC2)c(Cl)cc1F` (stereo not given) is 15.4 µM (active); for `CC(=O)OCCC(C)CC(C)(C)C` (stereo not given) it is “inactive”.
The same measure, in the same setting: the figure for `O=C(c1ccccc1)c1ccc(O)cc1` is 15.5 µM (active).
Consider `Cc1ccc2c(c1[N+](=O)[O-])C(=O)c1ccccc1C2=O`, for which the Potency entry is “inactive”.
For the compound `O=C(O)CN1C(=O)c2cccc3cccc(c23)C1=O`, the Potency result was “inactive”.
Still for that read-out and setting: next, `CCCCCCC(CO)CCCC` (stereo not given): “inactive”; `CCOC(=O)Oc1ccc(CCNC(=O)[C@H](CCSC)NC(C)=O)cc1OC(=O)OCC`: “inactive”.
`CC1CCc2nccnc21` (stereo not given): the Potency entry was “inactive”.
Take `CSSc1ccoc1C`: the Potency result is “inactive”.
Same read-out and setting: next, `Cc1oc(=O)oc1COC(=O)[C@@H]1N2C(=O)[C@@H](NC(=O)[C@H](N)c3ccccc3)[C@H]2SC1(C)C`: “inactive”; `O=c1[nH][nH]c(=O)c2cc([N+](=O)[O-])ccc12`: “inactive”.
The same measure, in the same setting: the figure for `O=[N+]([O-])C1(Br)COCOC1` is 43.3 µM (active).
Same read-out and setting: the entry for `CCOC(=O)c1ccc(NC(=O)CN2CCCCC2)cc1` is “inactive”; for `N[C@@H](Cc1cc(I)c(O)c(I)c1)C(=O)O` it is “inactive”.
`COc1cc(NC(C)CCCN)c2ncccc2c1` (stereo not given): the Potency entry is “inactive”.
As to `O=S(=O)(O)CO`, the Potency result was “inactive”.
Regarding `O=C(O)CCS`, the Potency entry was “inactive”.
The same measure, in the same setting: next, `CCC1CCC(CCC(=O)O)C1` (stereo not given): “inactive”.
On the same count and under the same terms, the entry for `COc1ccc(C(=O)NCc2ccc(OCCN(C)C)cc2)cc1OC` is “inactive”.
On the same count and under the same terms, the entry for `CC(CCc1ccc(O)cc1)NCCc1ccc(O)c(O)c1` (stereo not given) is “inactive”.
In the case of `Oc1cccc2[nH]ccc12`, the Potency result is “inactive”.
As to `O=C(O)CO`, the Potency result is “inactive”.
